± gives the standard deviation of the averaged measurements. Over roughly 33,000 sequences, “E-score (rank enrichment, -0.5 to 0.5)” has its median near -0.0028; the highest 2% begin near 0.23. The full list was thinned out, with the highest values kept by preference.
What follows are sequences tested on 2Sb-muMax20 (muMax20 with two 1,3-bis(methyl)benzene Cys staples, A13C/A17C and Q88C/A92C, C-terminal Lys) (assay: PBM 8-mer E-score (E-score (rank enrichment, -0.5 to 0.5)); higher = stronger preferential binding).
Protocol: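 Protein binding microarray (universal PBM chip covering all 10-mers in fixed probe flanks) with chemically synthesized human Max(13-93) bHLH-LZ analogs (not full-length Max) bearing noncanonical residues (hArg, Tha, Aib, Nle at 65) and aromatic Cys staples. Read-out per 8-mer (and its reverse complement): E-score (rank-based enrichment, -0.5 to 0.5) and Z-score of median probe intensity.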

| Sequence | PBM 8-mer E-score |
| --- | --- |
| AAGCAACT | 0.00018 ± 0.012 |
| GCGGGGGA | 0.0111 ± 0.068 |
| ACTCCCCC | -0.192 ± 0.053 |
| CAAATACC | 0.0305 ± 0.029 |
| TAGTAGAA | -0.0551 ± 0.015 |
| GATATTAA | 0.123 ± 0.014 |
| TACACACA | 0.00095 ± 0.038 |
| GGTGGGGA | 0.302 ± 0.032 |
| AAACGTGG | 0.0929 ± 0.011 |
| AGCGCTCG | -0.0768 ± 0.062 |
| ACAGATTC | 0.111 ± 0.028 |
| ACGCGCGG | 0.178 ± 0.038 |
| CCGCGTAC | -0.0836 ± 0.06 |
| CCTTTTTC | 0.0688 ± 0.1 |
| CGTACCCA | 0.0446 ± 0.097 |
| ACGTGTTC | 0.103 ± 0.017 |
| ATAGCAAG | 0.157 ± 0.0043 |
| ACGTGTGA | 0.0598 ± 0.014 |
| CCTCCCCC | -0.17 ± 0.14 |
| TGCGAGCA | 0.146 ± 0.052 |
| CCATTTTA | 0.0822 ± 0.0077 |
| CGTTGCTA | 0.237 ± 0.019 |
| ATGTTGAC | 0.0701 ± 0.026 |
| CGAATCAA | 0.2677 ± 0.00054 |
| ATTGTTGC | 0.00699 ± 0.061 |

| Sequence | PBM 8-mer E-score |
| --- | --- |
| CATTGGGG | 0.255 ± 0.038 |
| ACCATAAG | 0.0575 ± 0.0016 |
| AATCTTCC | 0.0406 ± 0.055 |
| GGGGTATA | 0.217 ± 0.071 |
| CACAACAA | 0.212 ± 0.0096 |
| AACTTCAA | 0.00863 ± 0.015 |
| ATCGTTGG | -0.105 ± 0.092 |
| ATTGGGGC | 0.284 ± 0.0076 |
| AATATTAC | 0.26 ± 0.0093 |
| AATAGCAT | 0.262 ± 0.023 |
| CATATTAC | 0.146 ± 0.071 |
| CGACGCCC | 9e-05 ± 0.053 |
| CGTTTAAC | 0.0567 ± 0.0093 |
| ACTAATAC | 0.188 ± 0.061 |
| AAAACTGC | -0.0787 ± 0.029 |
| TAACGATA | 0.261 ± 0.025 |
| AACATACA | 0.153 ± 0.061 |
| AAGTCAGC | -0.0311 ± 0.05 |
| TGAAACAA | 0.261 ± 0.053 |
| AAACCCCC | -0.275 ± 0.038 |
| CGGGGTAA | 0.19 ± 0.055 |
| ACATATCG | 0.0421 ± 0.053 |
| AAGCGCTC | -0.108 ± 0.037 |
| AATTGAAC | -0.0329 ± 0.083 |
| AGGGCGGG | 0.272 ± 0.091 |

| Sequence | PBM 8-mer E-score |
| --- | --- |
| GGAGGTTA | 0.0654 ± 0.011 |
| GATAGGGA | -0.111 ± 0.072 |
| AGCCGCGG | -0.23908 ± 0.00016 |
| ACAACCCT | -0.0652 ± 0.072 |
| CAGCGCGA | -0.0207 ± 0.052 |
| ACCTCCGG | -0.194 ± 0.037 |
| AGCGAACC | -0.0262 ± 0.033 |
| ATATCGAC | 0.0358 ± 0.012 |
| ATGTTAAC | 0.306 ± 0.013 |
| TCCGTCCA | -0.0552 ± 0.013 |
| CCATCTTC | 0.0281 ± 0.036 |
| AATTGTAG | 0.0147 ± 0.034 |
| CCTACTAG | 0.0815 ± 0.034 |
| AAAAGCTA | 0.236 ± 0.025 |
| ATACATTG | 0.17 ± 0.021 |
| CCCCCTCC | -0.0384 ± 0.17 |
| CATACAAG | 0.0617 ± 0.023 |
| CGCCACAC | -0.107 ± 0.0099 |
| CCTTTCAC | 0.0485 ± 0.022 |
| GAGCAGCA | -0.143 ± 0.042 |
| TTAACTAA | 0.241 ± 0.014 |
| AGGCAGGC | -0.109 ± 0.057 |
| GATTAGAA | 0.00142 ± 0.015 |
| CTTCGTCC | -0.084 ± 0.06 |
| CAGTATGA | 0.103 ± 0.036 |

| Sequence | PBM 8-mer E-score |
| --- | --- |
| ATATTGAA | 0.0093 ± 0.059 |
| GGGATCCC | -0.2 ± 0.043 |
| AGTCGCCC | -0.0113 ± 0.15 |
| ATGGCCAT | 0.238 ± 0.048 |
| CAATTGGG | 0.233 ± 0.044 |
| ATACACAT | 0.244 ± 0.02 |
| CTCCTTGC | -0.0809 ± 0.064 |
| CCACGGTA | -0.185 ± 0.042 |
| AGTATACA | 0.135 ± 0.025 |
| CATATGGA | 0.0953 ± 0.063 |
| GAAATTTC | 0.245 ± 0.17 |
| ATGGGGTA | 0.249 ± 0.034 |
| AACCCCAA | 0.331 ± 0.019 |
| CGCCCCAC | 0.253 ± 0.11 |
| ATTAATGC | 0.147 ± 0.069 |
| GCTCTCTA | -0.0575 ± 0.015 |
| CAAATTCC | 0.117 ± 0.042 |
| ACATAATA | 0.302 ± 0.0096 |
| CCAATCTC | 0.256 ± 0.024 |
| CCTCACTA | 0.127 ± 0.035 |
| AGGGAAAT | 0.264 ± 0.019 |
| AAACCGGG | 0.0468 ± 0.0036 |
| CGATATAC | 0.156 ± 0.025 |
| CAATTCCG | -0.0516 ± 0.045 |
| ATCGGCTG | -0.182 ± 0.06 |

| Sequence | PBM 8-mer E-score |
| --- | --- |
| AAAACATA | 0.1684 ± 0.0003 |
| CTAGGGGA | 0.117 ± 0.028 |
| ACCCCATA | 0.147 ± 0.013 |
| CCTTACAA | -0.0496 ± 0.00098 |
| ATAACGTA | 0.16 ± 0.052 |
| CGTATATA | 0.185 ± 0.0076 |
| AGGGAAAG | 0.06 ± 0.037 |
| ACCTATAT | 0.233 ± 0.0084 |
| CTAGGGTA | -0.0583 ± 0.021 |
| CCGTATGA | -0.0951 ± 0.073 |
| ATTTGGGC | 0.102 ± 0.069 |
| ATACGTAT | 0.407 ± 0.031 |
| CAACTCAG | -0.162 ± 0.038 |
| GCCTCCCA | -0.128 ± 0.085 |
| CGTCTGAG | -0.115 ± 0.054 |
| CCCATTAA | 0.13 ± 0.0083 |
| CTCCCCCA | -0.142 ± 0.09 |
| ACTTAAGA | 0.00227 ± 0.079 |
| CACCTCAA | -0.0623 ± 0.06 |
| AATGCTAT | 0.0731 ± 0.033 |
| ATTTTACC | 0.147 ± 0.025 |
| CCATGGGG | -0.134 ± 0.03 |
| CCATCGCG | 0.124 ± 0.044 |
| AACATACG | 0.273 ± 0.019 |
| AGAGTACT | 0.0199 ± 0.063 |

| Sequence | PBM 8-mer E-score |
| --- | --- |
| AATAGCAA | 0.106 ± 0.11 |
| AGTTGTAG | 0.0711 ± 0.018 |
| GATTAATA | 0.258 ± 0.041 |
| AAACGATA | 0.0414 ± 0.058 |
| TATCAACA | 0.0969 ± 0.067 |
| CTTCAGAC | -0.147 ± 0.0041 |
| CTATACCA | 0.214 ± 0.036 |
| TTAAAGAA | 0.125 ± 0.032 |
| AGACCATG | -0.149 ± 0.029 |
| ATGCATAC | 0.253 ± 0.0083 |
| ATAAGTTA | 0.241 ± 0.01 |
| ACCCCTAA | 0.218 ± 0.037 |
| GATAACTA | 0.237 ± 0.0032 |
| AGACGTGA | 0.0177 ± 0.032 |
| ACCCATAG | 0.0412 ± 0.039 |
| CCTTACTA | 0.0233 ± 0.037 |
| CAACACCG | -0.202 ± 0.036 |
| CTCAATTA | 0.0698 ± 0.043 |
| CAATAATG | 0.0644 ± 0.019 |
| GATGAAAC | 0.0586 ± 0.022 |
| CATACGAG | 0.039 ± 0.023 |
| CCGAATTA | -0.0865 ± 0.076 |
| ACACCCAC | 0.2 ± 0.028 |
| ACTCTTTC | 0.0291 ± 0.035 |
| ACTACCCC | 0.214 ± 0.047 |

| Sequence | PBM 8-mer E-score |
| --- | --- |
| ATCATGAG | 0.0432 ± 0.081 |
| GCTCTGGA | -0.0441 ± 0.02 |
| ACATGTAC | 0.309 ± 0.014 |
| CAATGCAA | 0.0811 ± 0.012 |
| CAACATGG | 0.138 ± 0.066 |
| GCATGCGC | 0.112 ± 0.049 |
| GCACCCCA | 0.24 ± 0.031 |
| CCTACACC | 0.00456 ± 0.037 |
| ACCTGTGA | -0.138 ± 0.064 |
| GCGTAAAC | 0.0507 ± 0.016 |
| AATAGTTA | 0.166 ± 0.0059 |
| AATAATAG | 0.146 ± 0.0061 |
| ACGCACAA | 0.0307 ± 0.012 |
| CGACATTC | -0.0236 ± 0.057 |
| GATGCGTA | 0.126 ± 0.054 |
| AATTAAAT | 0.235 ± 0.011 |
| CCTCCGTC | 0.0056 ± 0.021 |
| GACACATA | 0.0252 ± 0.086 |
| CTACGCGC | -0.0145 ± 0.047 |
| CCCAACTA | 0.242 ± 0.0045 |
| ATAAATAT | 0.239 ± 0.042 |
| CTAACAAA | 0.144 ± 0.04 |
| CGCGTCGC | -0.0885 ± 0.02 |
| ATGTAATG | 0.155 ± 0.013 |
| GGGCGACC | -0.0448 ± 0.029 |
